{"source": "the supplement of paper PMC8728848", "binders": {"B1": {"name": "NESD (Drosophila melanogaster), NP_610025.1 (protein)", "chain": "MGHHHHHHSSGVDLGTENLYFQSMMEVFTFEKSYLERLKEAEAVLSWEGAVMPASQVRSEWKSYVELKIEPAGWQAIWKIPRVICEDLKLRYPTIVYGYVEQVIFDELKAVFVVTAVQDSDVHLPESNEVSLVELWPTVQQENAALNVDTTAECIDRLRFFYTHVWMPWDKDYDDDRDWVQQHLQARIQLVCDLSKNRLPRPLALHMRTLLAEAKYIQQRLDYLELDLSDAESDDEAVELNDSVAEPARKQSKAGSANGCLNVSSLPVTDLMCLHLRMAIIRSEFEILENPEMRRAYSELQSNSLKRLRCSSGRTRQSEDLLVERNSISHVVTLPGKLQQQLELLKLAQTLVKPESKVQLSNTLQDVLSICQSNDDILLSPGEHTIKFLEHLNDNGSLRGLTQPEAILSPAADLSLLPVVCSSDEDSTLLVIDGDYTLSELVLDCRHVRRGILLRNGTLTMRGCRLLGDGSSSTQEGIVCMPGASVELKSCLIENFAVGVSMRPKSSAELGSVQFKTCKTGLELLEKSASVNLQGSKCSFENCALGILADGFVLGEQRTEKVLVLNKFSELQRYNEDNLLGNCSFYNCKKNVRVFNESGQLLAQRSHQQLLEDELGGENKENIQLV"}}, "test_in_all_cases": "glycan array binding signal (z-score within array); higher = stronger binding", "conditions_in_all_cases": "glycan notation: IUPAC condensed, linker removed", "key": {"Fuc(a1-2)Gal": {"target": "Fuc(a1-2)Gal", "summary_of_the_method": "(§1)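 Negative Z-scores can be read as non-binding. The Z-score is calculated within each array and then averaged across arrays of one protein sequence at different concentrations or buffers and across linkers. Arrays, 3228 in all, were curated from the Consortium for Functional Glycomics database and kept only where the protein sequence was available.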"}, "[1]": {"target": "Fuc(a1-3)[Gal3S(b1-4)]GlcNAc6S", "summary_of_the_method": "as §1"}, "Gal(a1-3)Gal(b1-4)Glc": {"target": "Gal(a1-3)Gal(b1-4)Glc", "summary_of_the_method": "as §1"}, "Gal(a1-3)Gal(b1-4)GlcNAc": {"target": "Gal(a1-3)Gal(b1-4)GlcNAc", "summary_of_the_method": "as §1"}, "Gal(a1-4)Gal(b1-4)Glc": {"target": "Gal(a1-4)Gal(b1-4)Glc", "summary_of_the_method": "as §1"}, "Gal(b1-3)GlcNAc": {"target": "Gal(b1-3)GlcNAc", "summary_of_the_method": "as §1"}, "[2]": {"target": "Gal(b1-3)[Fuc(a1-4)]GlcNAc(b1-3)Gal(b1-4)[Fuc(a1-3)]GlcNAc", "summary_of_the_method": "as §1"}, "Gal(b1-4)Glc": {"target": "Gal(b1-4)Glc", "summary_of_the_method": "as §1"}, "Gal(b1-4)Glc6S": {"target": "Gal(b1-4)Glc6S", "summary_of_the_method": "as §1"}, "[3]": {"target": "Gal(b1-4)GlcNAc(b1-3)Gal(b1-4)GlcNAc", "summary_of_the_method": "as §1"}, "[4]": {"target": "Gal(b1-4)GlcNAc(b1-3)Gal(b1-4)GlcNAc(b1-3)Gal(b1-4)GlcNAc", "summary_of_the_method": "as §1"}, "Gal3S(b1-4)GlcNAc": {"target": "Gal3S(b1-4)GlcNAc", "summary_of_the_method": "as §1"}, "[5]": {"target": "Gal3S(b1-4)[Fuc(a1-3)]Glc", "summary_of_the_method": "as §1"}, "Gal3S4S(b1-4)GlcNAc": {"target": "Gal3S4S(b1-4)GlcNAc", "summary_of_the_method": "as §1"}, "Gal3S6S(b1-4)GlcNAc6S": {"target": "Gal3S6S(b1-4)GlcNAc6S", "summary_of_the_method": "as §1"}, "Gal4S(b1-4)GlcNAc": {"target": "Gal4S(b1-4)GlcNAc", "summary_of_the_method": "as §1"}, "Glc(a1-6)Glc(a1-6)Glc": {"target": "Glc(a1-6)Glc(a1-6)Glc", "summary_of_the_method": "as §1"}, "[6]": {"target": "Man(a1-2)Man(a1-2)Man(a1-6)[Man(a1-3)]Man", "summary_of_the_method": "as §1"}, "Man(a1-2)Man(a1-3)Man": {"target": "Man(a1-2)Man(a1-3)Man", "summary_of_the_method": "as §1"}, "[7]": {"target": "Man(a1-2)Man(a1-3)[Man(a1-2)Man(a1-6)]Man(a1-6)[Man(a1-2)Man(a1-2)Man(a1-3)]Man(b1-4)GlcNAc(b1-4)GlcNAc", "summary_of_the_method": "as §1"}, "[8]": {"target": "Neu5Ac(a2-3)Gal(b1-3)GalNAc(b1-3)Gal(b1-4)GlcNAc", "summary_of_the_method": "as §1"}, "[9]": {"target": "Neu5Ac(a2-3)Gal(b1-4)[Fuc(a1-3)]GlcNAc6S", "summary_of_the_method": "as §1"}, "[10]": {"target": "Neu5Ac(a2-6)Gal(b1-4)GlcNAc(b1-2)Man(a1-3)[Gal(b1-4)GlcNAc(b1-2)Man(a1-6)]Man(b1-4)GlcNAc(b1-4)GlcNAc", "summary_of_the_method": "as §1"}}, "note": "The full list was thinned out, with the strongest signals kept by preference.", "data": [{"binder": "B1", "values": [{"measurement": "glycan array binding signal (z-score)", "setting": "Fuc(a1-2)Gal", "result": 0.437}, {"measurement": "glycan array binding signal (z-score)", "setting": "[1]", "result": 1.18}, {"measurement": "glycan array binding signal (z-score)", "setting": "Gal(a1-3)Gal(b1-4)Glc", "result": -0.126}, {"measurement": "glycan array binding signal (z-score)", "setting": "Gal(a1-3)Gal(b1-4)GlcNAc", "result": -0.108}, {"measurement": "glycan array binding signal (z-score)", "setting": "Gal(a1-4)Gal(b1-4)Glc", "result": -0.242}, {"measurement": "glycan array binding signal (z-score)", "setting": "Gal(b1-3)GlcNAc", "result": -0.219}, {"measurement": "glycan array binding signal (z-score)", "setting": "[2]", "result": -0.47}, {"measurement": "glycan array binding signal (z-score)", "setting": "Gal(b1-4)Glc", "result": 3.98}, {"measurement": "glycan array binding signal (z-score)", "setting": "Gal(b1-4)Glc6S", "result": 2.75}, {"measurement": "glycan array binding signal (z-score)", "setting": "[3]", "result": 0.201}, {"measurement": "glycan array binding signal (z-score)", "setting": "[4]", "result": 0.303}, {"measurement": "glycan array binding signal (z-score)", "setting": "Gal3S(b1-4)GlcNAc", "result": 0.142}, {"measurement": "glycan array binding signal (z-score)", "setting": "[5]", "result": -0.195}, {"measurement": "glycan array binding signal (z-score)", "setting": "Gal3S4S(b1-4)GlcNAc", "result": 0.201}, {"measurement": "glycan array binding signal (z-score)", "setting": "Gal3S6S(b1-4)GlcNAc6S", "result": 1.17}, {"measurement": "glycan array binding signal (z-score)", "setting": "Gal4S(b1-4)GlcNAc", "result": 0.349}, {"measurement": "glycan array binding signal (z-score)", "setting": "Glc(a1-6)Glc(a1-6)Glc", "result": 6.3}, {"measurement": "glycan array binding signal (z-score)", "setting": "[6]", "result": -0.364}, {"measurement": "glycan array binding signal (z-score)", "setting": "Man(a1-2)Man(a1-3)Man", "result": -0.316}, {"measurement": "glycan array binding signal (z-score)", "setting": "[7]", "result": 0.313}, {"measurement": "glycan array binding signal (z-score)", "setting": "[8]", "result": 0.016}, {"measurement": "glycan array binding signal (z-score)", "setting": "[9]", "result": 0.068}, {"measurement": "glycan array binding signal (z-score)", "setting": "[10]", "result": 0.256}]}]}
